Measured values from the supplement of paper PMC7366291.
Where a name gives a salt, the structure may show the parent alone.

Tested on: Danio rerio Tg(wt1b:EGFP) embryo, pronephros
Experiment: fraction of imaged embryos annotated as normal kidney; higher = less nephrotoxic; extreme values may be limits of the assay
Conditions: 25 µM; exposure: 24-48 hpf
How it was run: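 Zebrafish embryos carrying Tg(wt1b:EGFP) were dechorionated and exposed to 25 μM compound (0.5% DMSO) between 24 and 48 hpf at 28.5°C. Their pronephroi were imaged by widefield fluorescence, and each embryo was classed by hand from maximum projections. The measure is the fraction of embryos per treatment falling in the normal-kidney category.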

| Structure (SMILES) | fraction of imaged embryos annotated as normal kidney |
| --- | --- |
| O=C(O)Cc1sc(-c2ccccc2)nc1-c1ccc(Cl)cc1 [Fentiazac] | 0 |
| CCC1(c2ccccc2)NC(=O)N(C)C1=O (stereo not given) [Mephenytoin] | 0.75 |
| O=C1c2ccccc2C(=O)C1c1ccccc1 [Phenindione] | 0.75 |
| COc1cc(C(=O)OCCCN2CCCN(CCCOC(=O)c3cc(OC)c(OC)c(OC)c3)CC2)cc(OC)c1OC [Dilazep dihydrochloride] | 0.75 |
| CC=CC1=C(C(=O)O)N2C(=O)[C@@H](NC(=O)[C@H](N)c3ccc(O)cc3)[C@H]2SC1 [Cefprozil] | 0.917 |
| CCOc1ccccc1OCC1CNCCO1 (stereo not given) [Viloxazine hydrochloride] | 0.833 |
| CC(N/C(=N\C#N)Nc1ccncc1)C(C)(C)C (stereo not given) [Pinacidil] | 0.727 |
| C#C[C@]1(O)CC[C@H]2[C@@H]3CCC4=CC(=O)CC[C@@H]4[C@H]3CC[C@@]21CC [Norgestrel-(-)-D] | 1 |
| Oc1c(I)cc(Cl)c2cccnc12 [Clioquinol] | 0 |
| N[C@@H](C(=O)N[C@@H]1C(=O)N2C(C(=O)O)=C(Cl)CS[C@H]12)c1ccccc1 [Cefaclor hydrate] | 0.833 |
| CC1(C)S[C@@H]2[C@H](NC(=O)[C@H](N)c3ccccc3)C(=O)N2[C@H]1C(=O)O [Ampicillin trihydrate] | 0.917 |
| Nc1ccc(S(=O)(=O)Nc2ccc(Cl)nn2)cc1 [Sulfachloropyridazine] | 0.75 |
| Cc1nccn1CC1CCc2c(c3ccccc3n2C)C1=O (stereo not given) [Ondansetron Hydrochloride] | 0.833 |
| CO/N=C(\C(=O)N[C@@H]1C(=O)N2C(C(=O)OC(C)OC(C)=O)=C(COC(N)=O)CS[C@H]12)c1ccco1 (stereo not given in full) [Cefuroxime axetil] | 0.917 |
| CCCNC(C)(C)COC(=O)c1ccccc1 [Meprylcaine hydrochloride] | 1 |
| NC(=O)N/N=C/c1ccc([N+](=O)[O-])o1 [Nitrofural] | 1 |
| CS(=O)(=O)c1ccc([C@@H](O)[C@@H](CF)NC(=O)C(Cl)Cl)cc1 [Florfenicol] | 1 |
| CC1COc2c(N3CCN(C)CC3)c(F)cc3c(=O)c(C(=O)O)cn1c23 (stereo not given) [Ofloxacin] | 0.833 |
| CCCC(C(=O)OCCN(CC)CC)(c1ccccc1)c1ccccc1 [Proadifen hydrochloride] | 0.889 |
| C[C@]12C=CC(=O)C=C1CC[C@@H]1[C@@H]2[C@@H](O)C[C@@]2(C)[C@H]1CC[C@]2(O)C(=O)CO [Prednisolone] | 0.75 |

| Structure (SMILES) | fraction of imaged embryos annotated as normal kidney |
| --- | --- |
| Nc1nc(F)nc2c1ncn2[C@@H]1O[C@H](CO)[C@@H](O)[C@@H]1O [Fludarabine] | 1 |
| CN1CCN2c3ncccc3Cc3ccccc3C2C1 (stereo not given) [Mirtazapine] | 1 |
| O=P(O)(O)C(O)(Cc1cccnc1)P(=O)(O)O [Risedronic acid monohydrate] | 0.833 |
| CCN1CCCC1CNC(=O)c1cc(S(N)(=O)=O)ccc1OC (stereo not given) [Sulpiride] | 0.75 |
| CCN1CCN(c2cc3c(cc2F)c(=O)c(C(=O)O)cn3C2CC2)CC1 [Enrofloxacin] | 0.917 |
| COc1cc2c(cc1OC)C(=O)C(CC1CCN(Cc3ccccc3)CC1)C2 (stereo not given) [Donepezil hydrochloride] | 0.833 |
| CN1CCN(C2=Nc3ccccc3Oc3ccc(Cl)cc32)CC1 [Loxapine succinate] | 0.75 |
| CO/N=C(\C(=O)N[C@@H]1C(=O)N2C(C(=O)O)=C(COC(N)=O)CS[C@H]12)c1ccco1 [Cefuroxime sodium salt] | 1 |
| CC(C)/N=c1\cc2n(-c3ccc(Cl)cc3)c3ccccc3nc-2cc1Nc1ccc(Cl)cc1 [Clofazimine] | 0.75 |
| CCC1=C(C)CN(C(=O)NCCc2ccc(S(=O)(=O)NC(=O)N[C@H]3CC[C@H](C)CC3)cc2)C1=O [Glimepiride] | 0.917 |
| N=C(N)NC(=O)Cc1c(Cl)cccc1Cl [Guanfacine hydrochloride] | 0.583 |
| CC[N+](CC)(CC)CCC(O)(c1ccccc1)C1CCCCC1 (stereo not given) [Tridihexethyl chloride] | 0.818 |
| CC[N+](CC)(CC(=O)Nc1c(C)cccc1C)Cc1ccccc1 [Denatonium benzoate] | 0.917 |
| CCCCCCC[N+](CC)(CC)CCCCc1ccc(Cl)cc1 [Clofilium tosylate] | 0.583 |
| CN[C@H](CC(C)C)C(=O)N[C@H]1C(=O)N[C@@H](CC(N)=O)C(=O)N[C@H]2C(=O)N[C@H]3C(=O)N[C@H](C(=O)N[C@H](C(=O)O)c4cc(O)cc(O)c4-c4cc3ccc4O)[C@H](O)c3ccc(c(Cl)c3)Oc3cc2cc(c3O[C@@H]2O[C@H](CO)[C@@H](O)[C@H](O)[C@H]2O[C@H]2C[C@](C)(N)[C@H](O)[C@H](C)O2)Oc2ccc(cc2Cl)[C@H]1O [Vancomycin hydrochloride] | 0.909 |
| C[C@H]1C[C@H]2[C@@H]3CCC4=CC(=O)C=C[C@]4(C)[C@@]3(F)[C@@H](O)C[C@]2(C)[C@@]1(O)C(=O)CO [Betamethasone] | 0.583 |
| CN1CCN(CC(=O)N2c3ccccc3C(=O)Nc3cccnc32)CC1 [Pirenzepine dihydrochloride] | 0.75 |
| C[C@@H]1NC(=O)NC1=O [Methylhydantoin-5-(L)] | 1 |
| COc1cc(C)nc(-n2nc(C)cc2OC)n1 [Epirizole] | 0.75 |
| CCOCCn1c(N2CCCN(C)CC2)nc2ccccc21 [Emedastine] | 0.917 |
